# Source: PubChem
# CtBP-E1A inh: blocks the CtBP interaction with E1A | AlphaScreen GST-E1A/His-CtBP binding, 1536-well; stronger effect = lower value | activity change, % (test concentration not listed) | 0.49% of 340,000 active | AID 651724; in the data active = activity change below about -65%; inconclusive = mostly about -30% to -63%
#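 AlphaScreen with 125 nM GST-E1A and 125 nM His-CtBP (5X stocks) in Tris pH 8.0, 300 mM NaCl, BSA, Tween 20, TCEP. Compounds preincubated 2 h at 37 deg C, then glutathione donor/nickel acceptor beads added for 1 h at 37 deg C in dark.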
# DT40 TDP1 CPT: growth inhibition of DT40 Tdp1-/-;hTDP1 cells with camptothecin (screen for TDP1 inhibitors); chicken DT40 Tdp1-/-;hTDP1 cells + 20 nM CPT, ATP luminescence, 48 h; Potency, µM (top dose mostly 46.2 µM), actives largely listed as inhibitors; 12% of 420,000 active; AID 686979; also: nearly all actives have a fitted effect of over 55% in size
#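 Cell growth measured by CellTiter-Glo luminescence after a minimum 48 h, 37 C compound exposure with 20 nM CPT in Tdp1-knockout DT40 cells stably expressing hTDP1, seeded 400/well; qHTS titration format.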
# Six1-Eya2 inh: blocks human Six1 binding to Eya2; Q15475+O00167; 0.56% of 360,000 active; AID 651725; activity change, % (test concentration not listed); AlphaScreen GST-Six1/His-Eya2 binding, biochemical; stronger effect = lower value; in the data active = activity change below about -65%; inconclusive = mostly about -30% to -63%
# Target sequence (O00167 whole entry, looked up): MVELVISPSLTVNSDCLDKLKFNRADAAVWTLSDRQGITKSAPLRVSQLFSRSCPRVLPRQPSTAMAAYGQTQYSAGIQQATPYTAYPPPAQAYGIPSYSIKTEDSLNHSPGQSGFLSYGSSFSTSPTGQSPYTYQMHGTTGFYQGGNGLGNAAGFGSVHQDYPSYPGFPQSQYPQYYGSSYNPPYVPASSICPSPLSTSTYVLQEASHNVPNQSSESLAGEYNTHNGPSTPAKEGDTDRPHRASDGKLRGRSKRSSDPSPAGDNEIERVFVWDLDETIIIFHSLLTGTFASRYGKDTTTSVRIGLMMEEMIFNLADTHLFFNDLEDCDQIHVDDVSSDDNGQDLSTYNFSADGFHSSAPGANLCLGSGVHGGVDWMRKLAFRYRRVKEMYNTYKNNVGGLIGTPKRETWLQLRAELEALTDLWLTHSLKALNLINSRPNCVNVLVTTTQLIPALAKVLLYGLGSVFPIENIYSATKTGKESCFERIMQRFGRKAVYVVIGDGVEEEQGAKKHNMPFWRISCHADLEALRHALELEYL
# Target sequence (Q15475 whole entry, looked up): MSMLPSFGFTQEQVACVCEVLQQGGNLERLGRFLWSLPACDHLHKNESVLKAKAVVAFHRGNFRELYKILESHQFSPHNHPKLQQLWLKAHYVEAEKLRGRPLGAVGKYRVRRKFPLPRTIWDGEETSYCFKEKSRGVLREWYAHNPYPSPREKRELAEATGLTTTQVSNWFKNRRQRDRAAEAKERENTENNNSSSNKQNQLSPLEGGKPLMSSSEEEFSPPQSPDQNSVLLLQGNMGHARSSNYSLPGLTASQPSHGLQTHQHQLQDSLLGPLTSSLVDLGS
#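 GST-Six1 + His-Eya2 (5X stock: 250/500 nM); Tris pH 8.0, 300 mM NaCl, 0.05% BSA, 0.02% Tween 20; GSH donor/Ni acceptor beads; 1 h 37 °C dark; AlphaScreen readout.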
# TDP1 inh: inhibitors of human tyrosyl-DNA phosphodiesterase TDP1; Q9NUW8; recombinant TDP1, AlphaScreen DNA substrate cleavage; Potency, µM (highest dose often 130 µM), most hits filed as inhibitors; 0.28% of 350,000 active; AID 485290; also: nearly all actives have a fitted effect of over 40% in size
#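 Signal: AlphaScreen proximity between streptavidin donor and anti-FITC acceptor beads on intact substrate. Reaction: Tdp1 1 nM, substrate 15 nM final, 5 min RT after 15 min compound preincubation.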
# TDP1 cell noCPT: qHTS for Inhibitors of human tyrosyl-DNA phosphodiesterase 1 (TDP1): qHTS in cells in absence of CPT; Potency, µM (series often up to 46.2 µM), actives largely listed as inhibitors; 15% of 420,000 active; DT40 Tdp1-/- hTDP1 cells, no CPT, ATP luminescence, 48 h; AID 686978, 2013; also: nearly all actives have a fitted effect of over 55% in size
#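 Chicken DT40 Tdp1-/- cells complemented with human TDP1, screened without camptothecin (DMSO vehicle only), 400 cells/well. Compounds pin-transferred, cells incubated at 37 °C for at least 48 hr. Growth read as ATP-dependent luminescence (CellTiter-Glo, 30 min at RT).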
# IL1B secr inh: inflammasome signaling inhibition, IL-1 beta readout; THP-1 LPS/ATP IL-1B secretion, AlphaLISA, 16 h; stronger effect = lower value; activity change, % at 57.5 µM; 4.7% of 360,000 active; in the data active = activity change below about -50%; inconclusive = mostly about -30% to -49%
#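 Secreted IL-1B measured by AlphaLISA bead assay after 16 h compound exposure of THP-1 cells; compounds (final up to 57.5 uM) added 1 h before LPS (250 ng/mL) and ATP (1.25 mM) stimulation; lower signal means less secretion.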
# Hits are given with their value; – = inactive; ? = inconclusive; · = no result given. Compounds with a hit are over-represented: about 18% of the library has one in this group of screens. Unless noted, calls follow the shape of the dose curve; as a rule, active = well fitted curve in the direction sought with a large enough effect; inconclusive = small, poorly fitted or top-dose-only effect, or another doubt; inactive = no such curve, though single readings can be large; an effect the other way counts as inactive or inconclusive.
SMILES,CtBP-E1A inh,DT40 TDP1 CPT,Six1-Eya2 inh,TDP1 inh,TDP1 cell noCPT,IL1B secr inh
Nc1sccc1C(=O)NCc1ccccc1,–,–,–,·,15µM,–
O=C(COc1ccc(Cl)cc1Cl)Nc1ccc2nc3n(c(=O)c2c1)CCCC3,?,?,?,–,?,?
O=C1N(Cc2ccccc2Cl)c2ccccc2C1(O)c1c[nH]c2ccccc12 (configuration not stated),·,16µM,·,–,?,·
COc1ccc(NC(=O)Nc2ccccc2F)cc1,–,8.2µM,–,–,7.9µM,–
COc1ccccc1CC(=O)Nc1ccon1,·,–,–,·,–,–
O=c1ccc2c(ccc3ncccc32)o1,–,–,–,·,11.6µM,?
Cc1nc2c(sc3nc(N4CCOCC4)c4c(c32)CC(C)(C)OC4)c(-c2ccccc2)c1C(=O)O,–,26µM,–,–,?,–
CCN(c1ccccc1)S(=O)(=O)c1ccc(Cl)c(NC(=O)COC(=O)c2ccc(O)cc2)c1,–,?,–,–,?,–
O=C(C1CCCN(Cc2ccccc2[N+](=O)[O-])C1)N1CCCC1 (configuration not stated),–,–,–,·,–,–
NNC(=O)c1n[nH]c(=O)c2ccccc12,·,–,–,–,–,–
O=c1[nH]c(C2CCN(S(=O)(=O)c3ccccc3F)CC2)nc2c1nnn2Cc1ccc(F)cc1,–,–,–,–,–,–
COc1ccc(C(C)C)cc1S(=O)(=O)Nc1ccc(Cl)cn1,–,–,–,–,–,–
O=C(NCCc1ccccc1)c1ccc2nc(CCc3ccccc3)oc2c1,·,–,·,–,–,·
CC(C#N)(CCc1ccccn1)CCc1ccccn1,–,–,–,·,–,–
CCOC(=O)c1ccc(N2C(=O)CC(SCC(=O)Nc3ccc(S(N)(=O)=O)cc3)C2=O)cc1 (configuration not stated),–,23.1µM,–,–,?,–
Cc1ccc(C(=O)Oc2oc(-c3ccco3)nc2C=Nc2ccccc2)cc1,·,·,·,–,·,·
COc1ccc(CNCc2ccccc2)cc1COc1ccc(NC(C)=O)cc1,·,8.91µM,·,–,10µM,·
CCO[C@@H]1OC(C(=O)NCc2nc3ccccc3[nH]2)=C[C@H](C(C)(C)C)[C@H]1CCCO,–,1.3µM,–,·,1.2µM,–
O=[N+]([O-])c1c(NCc2ccccc2)cc(N2CCc3ccccc3C2)c2nonc12,–,?,–,–,20.6µM,–
CCOC(=O)[C@H]1[C@H]2COc3ccc(Br)cc3[C@@H]2N2C(=O)c3c(C)cc(C)cc3NC(=O)[C@@]12C,–,?,–,–,?,?
CCN1CCN(c2ccc(S(=O)(=O)N3CCOCC3)cc2NC(=O)/C=C/c2ccc(OC)c(OC)c2)CC1,–,–,–,–,–,?
CSc1ccc(/C=C/C(=O)OCC(=O)NC2CCS(=O)(=O)C2)cc1 (configuration not stated),–,–,–,–,?,–
CSc1ccc(CN(C)Cc2cc(=O)oc3c(C)c(C)ccc23)cc1,–,20.6µM,–,·,?,–
Cc1cc(NC(=O)CSc2nnc3c(C)cc4c(C)ccc(C)c4n23)no1,–,1.16µM,–,–,1.46µM,–
COc1ccc(-c2nc(-c3ccccc3)c(NC(C)(C)C)o2)cc1,·,·,·,–,·,·
SMILES,CtBP-E1A inh,DT40 TDP1 CPT,Six1-Eya2 inh,TDP1 inh,TDP1 cell noCPT,IL1B secr inh
COc1ccccc1C(=O)N1CCCC1(C#N)c1ccccc1 (configuration not stated),–,–,–,–,–,–
N#C/C(=C\c1ccc(OC(=O)c2ccccn2)cc1)C(N)=O,–,–,-90,–,–,–
COC(=O)CSc1ccc(C#N)c(SCC(=O)OC)c1,–,–,–,–,–,-105
Cc1ccc(C(=O)c2oc3ccc(Cl)cc3c2NC(=O)CN2CCN(C)CC2)cc1,·,?,–,–,21µM,-57
CCn1c(C(=O)NCc2ccc(F)cc2)cc2oc3ccccc3c21,·,20.6µM,·,–,?,·
Cc1cccc(NC(=O)Nc2cccs2)c1C,·,26µM,·,–,?,·
O=C(Nc1cccc2cccnc12)c1ccc(-c2cccc(Cl)c2)o1,·,–,·,–,?,·
COc1ccc(CCNc2ccncn2)cc1OC,–,–,–,–,–,–
COc1ccc(N2CC(NC(=O)COc3cccc(C)c3)CC2=O)cc1OC (configuration not stated),·,–,·,–,21µM,·
OC(CNC1CCCC1)COCCOc1ccc(Br)cc1 (configuration not stated),–,?,–,–,?,-65.6
O=C(Nc1cc(Cl)ccc1O)c1cc2n(n1)C(C(F)(F)F)CC(c1ccc3c(c1)OCO3)N2 (configuration not stated),–,23.1µM,–,–,16.4µM,-86.9
CN1CC[C@@H]2C(=O)N3CCc4ccc(-c5ccc6c(c5)OCO6)cc4[C@@H]3C[C@@H]21,–,18µM,–,·,?,–
CC1(C(=O)NCCC#N)CCN1C(=O)c1ccccc1CCc1ccccc1 (configuration not stated),–,?,–,·,–,–
COc1cc(C(=O)N2CCN(Cc3ccc4c(c3)OCO4)CC2)cc(OC)c1OC,–,–,–,–,–,–
O=C(CSc1nnc(-c2ccco2)n1CC1CCCO1)c1ccc(F)cc1 (configuration not stated),–,18µM,–,–,21µM,–
Cc1nnc(N2CCCC(C(=O)NCCc3ccc(Cl)cc3)C2)c2nn(-c3ccccc3)c(C)c12 (configuration not stated),·,?,·,–,?,·
Cn1c(=O)c2cc(S(=O)(=O)NCCC(=O)NCCc3ccc(Cl)cc3)ccc2n(C)c1=O,–,–,–,–,–,–
Cc1c(C2CC(=O)N(c3ccccc3)C2=O)[nH]n(-c2ccccc2)c1=O (configuration not stated),–,16.4µM,–,–,?,–
COc1cc2c(c(OC)c1OC)-c1c(cc(OC)c(OC)c1OC)CC(C)C(C)C2 (configuration not stated),·,·,·,–,·,·
COc1ccccc1C1Nc2cccc3cccc(c23)N1,–,15µM,–,–,21µM,–
Cc1ccc(S(=O)(=O)Cc2ccc(C(=O)N3CCN(c4ccccn4)CC3)o2)cc1,–,11.6µM,–,–,?,–
COC(=O)c1ccc(CSc2ccc3nnc(-c4ccc(F)cc4)n3n2)o1,·,?,–,–,20.6µM,–
CC(C)(C)NC(=O)NC(=O)CSc1ncn[nH]1,–,–,–,–,?,–
